Shown are actives, neighbours in structure and some others; about 3.7% of the full set was active somewhere.
HTT aggregate – qHTS Multiplex Assay to Identify Dual Action Probes in a Cell Model of Huntington: Aggregate Formation (GFP) | PC12 HttQ103-GFP aggregates, Acumen cytometry, 40 h | Potency, µM (top dose mostly 46.1 µM), hits mostly inhibitors | hit rate 1.1% among 220,000; further: nearly all actives have a fitted effect of over 60% in size
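Inducible Q103 Huntingtin exon 1–GFP PC12 line, 1500 cells/well in phenol red free DMEM with 5% equine and 5% calf serum. Tebufenozide 100 nM induced expression; compounds titrated; aggregates quantified by cytometry.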
Tau FP inhib – qHTS for Inhibitors of Tau Fibril Formation, Fluorescence Polarization | K18 P301L tau heparin fibrillization, Alexa594 FP, 6 h | Potency, µM (series often up to 57.7 µM), actives largely listed as inhibitors | hit rate 0.39% among 280,000 | AID 1468, 2008; further: nearly all actives have a fitted effect of over 55% in size
Target sequence (P10636 561-689 P618L limits assumed): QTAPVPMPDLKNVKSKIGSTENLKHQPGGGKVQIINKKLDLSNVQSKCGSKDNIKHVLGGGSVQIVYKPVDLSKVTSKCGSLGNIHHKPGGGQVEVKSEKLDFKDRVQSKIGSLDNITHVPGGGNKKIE
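Compound effects on tau fibrillization are measured by Alexa 594 fluorescence polarization (ex 555, em 632 nm). K18 P301L tau is used at 15 uM with 0.24 uM labeled tracer, and 20 uM heparin induces aggregation over 6 hr at 37 C.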
Tau fluor counter – Counterscreen qHTS for Inhibitors of Tau Fibril Formation, Fluorescence Polarization. AID 1463, 2008. tau K18 P301L Alexa594 fluorescence, heparin fibrillization. hit rate 0.93% among 280,000. Potency, µM (titrated, usually from 57.7 µM); further: nearly all actives have a fitted effect of over 55% in size
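Human tau K18 P301L (15 uM unlabeled, 0.24 uM Alexa 594-labeled) in 100 mM sodium acetate pH 7 with 20 uM heparin, 6 hr at 37 C. ThT 30 uM added, 1 hr ambient; Alexa 594 FP and total fluorescence read at 555/632 nm.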
Tau ThT inhib – qHTS for Inhibitors of Tau Fibril Formation, Thioflavin T Binding | recombinant tau K18 P301L (four-repeat tau fragment), heparin-induced fibrillization, ThT fluorescence | Potency, µM (highest dose often 57.4 µM), hits mostly inhibitors | hit rate 2.1% among 270,000 | AID 1460, 2008; further: nearly all actives have a fitted effect of over 55% in size
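In this qHTS, human K18 P301L tau is incubated with compound and heparin for 6 hr at 37 C, and Thioflavin T fluorescence then reports fibril load.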
HTT cytoprotect – qHTS Multiplex Assay to Identify Dual Action Probes in a Cell Model of Huntington: Cytoprotection (ATP) | PC12 HTT-Q103 induced, cytoprotection, ATP luminescence, 40 h | hit rate 0.14% among 230,000 | Potency, µM (titrated, usually from 56.4 µM), most hits filed as activators; further: nearly all actives have a fitted effect of over 45% in size
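Stable PC12 Q103-GFP cells in serum-supplemented, phenol red-free DMEM; induction by tebufenozide at 100 nM final; compound dose series; cell viability quantified luminescently from ATP.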
A number is an active result; i = inactive; ? = inconclusive; nt = no result given; ! = not active in a repeat; [ ] = another dose, or the depositor's remark. The call rests on the fitted dose curve; in most records, active means well fitted curve in the direction sought with a large enough effect; inconclusive means small, poorly fitted or top-dose-only effect, or another doubt; inactive means no such curve, though single readings can be large; an effect the other way counts as inactive or inconclusive.

SMILES	HTT aggregate	Tau FP inhib	Tau fluor counter	Tau ThT inhib	HTT cytoprotect
Cc1ccc(-n2nc(CO)c(C(=O)NCCc3ccccc3)n2)cc1C	nt	i	i	?	nt
COC(=O)CCCC1=CC2=CC(=O)C(C)(OC(=O)c3cccs3)C(=O)C2=CN1C1CCCC1 (stereo not given)	i[9.22 µM]	?	i[11.6 µM]	25µM	i[10 µM]
Nc1nsc2ccccc12	i	?	i	13µM	i[10 µM]
Cc1ccc2oc(-c3ccccc3)c(O)c(=O)c2c1	nt	i	i	?	i[1.9 µM]
COc1cc(/C=N/Nc2nc(=O)[nH]nc2C)cc([N+](=O)[O-])c1O	i[9.22 µM]	i	i	14.1µM	i[10 µM]
OC[C@H](CCc1c[nH]c2ccccc12)c1c[nH]c2ccccc12	nt	nt	nt	nt	i[10 µM]
O=[N+]([O-])c1ccccc1-c1cc(-c2cc(Cl)ccc2O)n[nH]1	i	?	14µM[quencher]	?	i[10 µM]
N#CC1=C(N)Oc2ccccc2C12C(=O)Nc1n[nH]c(-c3ccccc3)c12 (stereo not given)	?	i	i	i	i[0.074 µM]
OC[C@@H]1[C@@H](c2ccc(Cl)cc2)C(c2ccccc2)=NN1c1ccccc1	nt	i	10µM[quencher]	?	i
O=C1C(Cl)=C(N2CCOCC2)C(=O)N1c1cccc(Cl)c1	i	28µM	?	13µM	i[10 µM]
Cc1ccc(C)c(N2CCN(C(=O)C3CCN(S(=O)(=O)c4cn(C)cn4)CC3)CC2)c1	nt	i	i	i	nt
CN(C)CCNS(=O)(=O)N(C)C	nt	nt	nt	nt	i[10 µM]
N/C(=N\OC(=O)C(c1ccccc1)c1ccccc1)c1cccnc1	0.71µM	i	i	i	i
Cc1c(Cl)cccc1NC(=O)Nc1ccc2snnc2c1	nt	17.8µM	10µM[quencher]	?	nt
Cc1nc([N+](=O)[O-])c(SCC(N)=O)n1Cc1ccccc1	i[9.22 µM]	i	i	i	i[10 µM]
CCc1ccc(/C=C2\CN(CC)Cc3c2nc2ccccc2c3C(=O)O)cc1	?	?	i	25.1µM	i
NC(=S)NCCC[C@@H](N)C(=O)O	nt	nt	nt	nt	i[1.9 µM]
COc1ccc(NC(=O)c2nc(SCc3ccccc3F)ncc2Cl)cc1	nt	?	i	i	nt
CCCCN=Cc1c(C)[nH]n(-c2ccccc2)c1=S	i	i	i	?	i
COc1ccc(-c2cn3nc(N4CCCC(C(=O)NCc5ccc(Cl)cc5)C4)sc3n2)cc1 (stereo not given)	nt	i	?	?	nt
CCOc1ccc(NC(=O)Cn2cc(C(=O)c3ccc(OCC)cc3)c(=O)c3cc4c(cc32)OCCO4)cc1	nt	i	i	i	nt
NS(=O)(=O)c1ccc(Nc2nc(-c3ccc(O)cc3O)cs2)cc1	i	i	14.1µM[quencher]	6.31µM	i
CNC(=S)N(CCc1c(C)[nH]c2ccc(Cl)cc12)Cc1cc(OC)c(OC)c(OC)c1	i	i	i	i	nt
O=C1/C(=C/c2cccs2)SC(=S)N1c1ccccc1	i	i	i	i	i
COc1cccc(NC(CNS(=O)(=O)c2ccc(Cl)cc2)c2ccccc2)c1 (stereo not given)	nt	i	10µM[quencher]	i	nt
SMILES	HTT aggregate	Tau FP inhib	Tau fluor counter	Tau ThT inhib	HTT cytoprotect
CCn1c(SCC(=O)N/N=C/c2c[nH]c3ccccc23)nnc1-c1ccc(C(C)(C)C)cc1	i	i	18µM[quencher]	?	i[10 µM]
Cc1ccc(S(=O)(=O)N2CCN(c3ccnc4cc(Cl)ccc34)CC2)cc1	16µM	i	i	i	i
c1ccc2c(c1)OCC(c1csc3ncnc(N4CCOCC4)c13)O2 (stereo not given)	12.6µM	i	i	i	i
c1ccc2nc(-c3nc4ccccc4o3)ccc2c1	i	i	i	?	i[10 µM]
CC(=C/C(=O)O)/C=C/c1ccco1	?	?	i	14µM	nt
O=C(Nc1ccc(Cl)cc1)/C(=C/c1cccc(O)c1)c1nc2ccccc2s1	i[0.0738 µM]	?	?	20µM	i[0.074 µM]
Cc1[nH]n(-c2ccccc2)c(=O)c1/C=N/Nc1nncc(-c2ccccc2)n1	?	i	?	14µM	i[10 µM]
COc1ccc([C@@H](Nc2ccccn2)c2cc(C(C)(C)C)cc(C(C)(C)C)c2O)cc1	nt	nt	nt	nt	i[10 µM]
O=Nc1c(-c2c(O)[nH]c3ccccc23)[nH]c2ccccc12	nt	?	16µM[quencher]	2.8µM	1.3µM!
O[C@@H](c1cc(-c2ccc(Cl)cc2)nc2ccccc12)[C@@H]1CCCCN1	nt	nt	nt	nt	i[10 µM]
CSc1nnc(C)c(/C=C/Nc2ccc(Cl)cc2)n1	i	i	i	16µM	i
COCc1cc(O)c(O)c(O)c1-c1c(COC)cc(O)c(O)c1O	nt	6.3µM	?	3.2µM	i
COc1cc2c(=O)n(Cc3ccccc3Cl)c(=O)n(CC(=O)Nc3ccc(C)c(C)c3)c2cc1OC	nt	?	i	i	nt
CC(=O)Nc1ccc(Nc2nc(C)c([N+](=O)[O-])c(Nc3ccc(NC(C)=O)cc3)n2)cc1	i	?	i	13µM	i[10 µM]
COc1cccc(NC(=O)Nc2nnc(-c3ccccc3SCc3ccccc3)s2)c1	i	?	?	i	i
c1csc(-c2ccnc3ncnn23)c1	i	i	i	i	nt
O=C(NCc1ccccc1)c1ccc2nc(-c3ccco3)c(-c3ccco3)nc2c1	i	?	?	14µM	i
COc1nc(N/N=C/c2ccc(-c3ccccc3[N+](=O)[O-])o2)nc(N2CCOCC2)n1	i	i	i	i	i[10 µM]
O=c1cc(-c2ccccc2)nc2nc(-c3ccccc3)[nH]n12	i	?	i	i	i[10 µM]
OC[C@@H]1[C@@H](c2ccc(F)cc2)C(c2cccc(Cl)c2)=NN1c1ccccc1	nt	i	40µM[quencher]	?	nt
Cc1ccc2nc(-c3ccc(Cl)c(NC(=O)c4ccc5c(c4)OCCO5)c3)oc2c1	nt	i	i	i	nt
CCOC(=O)c1c(C)[nH]c(C)c1C(=O)CSc1nc2ccccc2c(=O)n1-c1ccc(Cl)cc1	20µM	i	?	i	nt
CN(C)c1ccc(-c2nc3ccccn3c2/N=C/c2ccc(Br)cc2)cc1	i	?	?	14.1µM	i[10 µM]
Cc1nc([N+](=O)[O-])c(Br)n1CC(=O)c1ccc(Cl)cc1	?	i	?	?	i
CCOC(=O)c1ccccc1NC(=O)COC(=O)CC(C)(C)CC1=NS(=O)(=O)c2ccccc2N1	nt	i	i	i	nt
CC(=O)c1cccc(N2C(=O)CN(S(C)(=O)=O)CC2(C)C(=O)NC2CCCC2)c1 (stereo not given)	nt	?	i	i	nt
O=[N+]([O-])c1ccccc1-c1ccc(C(=S)N2CCCC2)o1	i	?	?	16µM	i[10 µM]
O=C(CN1CCCc2ccccc21)N/N=C/c1ccccc1	i	i	?	?	i[10 µM]

High-throughput results deposited in PubChem BioAssay by National Center for Advancing Translational Sciences (NCATS).
